Assay results reported in PubChem BioAssay (Tox21).
Where “and” joins values, the source holds several entries; their conditions need not be identical. Equal entries are not always repeated. Inconclusive results are not listed. Entries that show only a call come without a potency. Where a structure was tested more than once in an assay, its records may differ in their call. Calls of active or inactive are those of the source. Unless noted, calls come from the whole dose curve; as a rule, active = well fitted curve in the direction sought with a large enough effect in the repeat runs; inconclusive = weak or mixed curves; inactive = no such curve, though single readings can be large; an effect the other way counts as inactive or inconclusive.

Legend:
[1] = qHTS assay to identify small molecule agonists of the RXR signaling pathway - cell viability counter screen (AID 1159529); note: nearly all actives have a fitted effect of over 50% in size; note: potency is the fitted concentration of half-maximal effect
Outline: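 Compounds dissolved in DMSO were pinned onto HEK 293T cells carrying a beta-lactamase reporter under RXR-alpha control and incubated 16 hr. Cytotoxicity was then quantified by CellTiter-Glo luminescence.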

[2] = qHTS assay to identify small molecule antagonists of the retinoid acid receptor (RAR) signaling pathway - cell viability counter screen (AID 1159551); note: nearly all actives have a fitted effect of over 35% in size
Outline: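 C3RL4 cells were seeded overnight at 37 C, then treated with compounds plus 1 uM (final) retinol for 6 h at 37 C. Viability was read as ATP by CellTiter-Glo luminescence after 30 min at room temperature.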

[3] = qHTS assay to identify small molecule antagonists of the retinoic acid receptor (RAR) signaling pathway (AID 1159552; note: nearly all actives have a fitted effect of over 50% in size; note: potency is the fitted concentration of half-maximal effect)
Outline: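 Test chemicals and DMSO controls were pin-transferred onto C3RL4 cells a day after seeding; retinol (1 uM final) followed at once. Luminescent reporter output was quantified after 6 hr of co-incubation and 30 min with detection reagent.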

[4] = qHTS assay to identify small molecule antagonists of the estrogen related receptor (ERR) signaling pathway from Tox21 library - cell viability counter screen (AID 1224834); note: nearly all actives have a fitted effect of over 30% in size
Outline: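 ERR reporter cells were plated 6 h before compound addition, then exposed to test compounds in DMSO for 17.5 h at 37 C. Viability was read as CellTiter-Fluor fluorescence after a 30-minute incubation at 37 C.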

[5] = qHTS assay to identify small molecule agonists of the constitutive androstane receptor (CAR) signaling pathway - cell viability counter screen (AID 1224836); note: series mostly up to about 92 µM; nearly all actives have a fitted effect of over 45% in size
Outline: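 23 h treatment, 37 C, 5% CO2. Cell line: HepG2 stably expressing hCAR with a CYP2B6-2.2kb construct. Co-treatment: PK11195, 0.75 uM final. Read-out: CellTiter-Fluor fluorescence intensity.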

[6] = qHTS assay to identify small molecule antagonists of the constitutive androstane receptor (CAR) signaling pathway - cell viability counter screen (AID 1224837); note: series mostly up to about 92 µM; nearly all actives have a fitted effect of over 45% in size
Outline: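 HepG2 cells stably expressing hCAR and a CYP2B6-2.2kb reporter were plated and pre-incubated 4 hr at 37 C/5% CO2, then given compounds at 15 concentrations plus 50 nM CITCO (final). After 23 hr, viability was read by CellTiter-Fluor fluorescence.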

[7] = target: Nuclear receptor subfamily 1 group I member 3 (Homo sapiens) (UniProt Q14994); test: qHTS assay to identify small molecule antagonists of the constitutive androstane receptor (CAR) signaling pathway (AID 1224838); note: nearly all actives have a fitted effect of over 40% in size
Outline: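 HepG2 cells stably co-transfected with hCAR and a CYP2B6-2.2kb luciferase reporter were seeded 4 h before compound addition at 15 concentrations. Cells were stimulated with 50 nM CITCO (final) for 24 h at 37 C; luciferase luminescence was then read.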

[8] = target: Nuclear receptor subfamily 1 group I member 3 (Homo sapiens) (UniProt Q14994); test: qHTS assay to identify small molecule agonists of the constitutive androstane receptor (CAR) signaling pathway (AID 1224839); note: nearly all actives have a fitted effect of over 15% in size; note: potency is the fitted concentration of half-maximal effect
Outline: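 Compounds tested at 15 concentrations on HepG2 cells stably harbouring hCAR and CYP2B6-2.2kb reporter constructs, co-treated with PK11195 (0.75 uM final), 24 h at 37 C; luminescent reporter signal quantified.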

[9] = qHTS assay to identify small molecule antagonists of the estrogen related receptor signaling pathway with the pleiotropic PPARgamma coactivator (PGC) from Tox21 10K library - cell viability counter screen (AID 1224840; active = well fitted cell-killing curve with a large enough effect in the repeat runs, not every such curve was filed as active; note: nearly all actives have a fitted effect of over 40% in size)
Outline: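 PGC/ERR cells were seeded at 2,000 cells/well and left 6 hours at 37 C/5% CO2 before pin-tool addition of compounds in DMSO. After 17.5 hours at 37 C, CellTiter-Fluor was added and fluorescence read 30 minutes later.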

[10] = qHTS assay to identify small molecule antagonists of the estrogen related receptor signaling pathway with the pleiotropic PPARgamma coactivator (PGC) from Tox21 10K library (AID 1224841; call rule not given here; note: actives are mostly falling curves and most rising ones were filed inactive; nearly all actives have a fitted effect of over 50% in size; note: potency is the fitted concentration of half-maximal effect)
Outline: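 PGC/ERR reporter cells were seeded at 2,000 cells/well and held 6 hours at 37 C/5% CO2 before pin-tool addition of compounds in DMSO. After 18 hours at 37 C, One-Glo was added and luminescence read after 30 minutes at room temperature.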

[11] = qHTS assay to identify small molecule agonists of the estrogen related receptor signaling pathway with the pleiotropic PPARgamma coactivator (PGC) from Tox21 10K library (AID 1224842); note: nearly all actives have a fitted effect of over 15% in size
Outline: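 PGC/ERR reporter cell line, 2,000 cells per well, incubated 6 h at 37 C before 23 nL compound in DMSO was added. After 18 h at 37 C, One-Glo luminescence read following 30 min at room temperature.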

[12] = target: Thyrotropin receptor (Homo sapiens) (UniProt P16473); test: qHTS assay to identify small molecule agonists of the thyroid stimulating hormone receptor (TSHR) signaling pathway (AID 1224843; calls by dose curve; note: nearly all actives have a fitted effect of over 45% in size; note: potency is the fitted concentration of half-maximal effect)
Outline: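 Steps: seed 800 TSHR-HEK293 cells per well; add test compound and hold 30 min at ambient temperature; dispense cAMP-d2 then anti-cAMP cryptate; incubate 1 h at ambient; measure fluorescence intensity.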

[13] = target: Luciferin 4-monooxygenase (Photinus pyralis) (UniProt P08659); test: qHTS assay to identify small molecule inhibitors of firefly luciferase (AID 1224835); note: nearly all actives have a fitted effect of over 25% in size; note: potency is the fitted concentration of half-maximal effect
Outline: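 Biochemical qHTS: compounds run as interplate titrations against purified firefly enzyme, with D-luciferin and ATP each at its KM concentration. Light output recorded by CCD imaging.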

[14] = qHTS assay to identify small molecule agonists of the retinoic acid receptor (RAR) signaling pathway (AID 1159553); note: potency is the fitted concentration of half-maximal effect
Outline: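 C3RL4 cells carrying a RARE luciferase reporter were plated overnight at 37 C, then exposed to compounds in DMSO for 6 hr at 37 C and 5% CO2. Luminescence was read 30 min after luciferase reagent addition at room temperature.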

Sequence of Nuclear receptor subfamily 1 group I member 3 (Homo sapiens) (Q14994 whole entry, looked up): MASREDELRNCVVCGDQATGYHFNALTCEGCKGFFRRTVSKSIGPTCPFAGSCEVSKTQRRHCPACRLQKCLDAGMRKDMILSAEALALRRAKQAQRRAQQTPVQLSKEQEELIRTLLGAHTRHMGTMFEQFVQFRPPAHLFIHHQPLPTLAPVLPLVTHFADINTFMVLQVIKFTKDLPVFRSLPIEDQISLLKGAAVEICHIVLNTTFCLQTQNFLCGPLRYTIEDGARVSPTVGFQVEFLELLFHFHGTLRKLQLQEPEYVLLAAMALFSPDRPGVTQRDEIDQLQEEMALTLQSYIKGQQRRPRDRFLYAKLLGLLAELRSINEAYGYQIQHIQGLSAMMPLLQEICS
Sequence of Thyrotropin receptor (Homo sapiens) (P16473 whole entry, looked up): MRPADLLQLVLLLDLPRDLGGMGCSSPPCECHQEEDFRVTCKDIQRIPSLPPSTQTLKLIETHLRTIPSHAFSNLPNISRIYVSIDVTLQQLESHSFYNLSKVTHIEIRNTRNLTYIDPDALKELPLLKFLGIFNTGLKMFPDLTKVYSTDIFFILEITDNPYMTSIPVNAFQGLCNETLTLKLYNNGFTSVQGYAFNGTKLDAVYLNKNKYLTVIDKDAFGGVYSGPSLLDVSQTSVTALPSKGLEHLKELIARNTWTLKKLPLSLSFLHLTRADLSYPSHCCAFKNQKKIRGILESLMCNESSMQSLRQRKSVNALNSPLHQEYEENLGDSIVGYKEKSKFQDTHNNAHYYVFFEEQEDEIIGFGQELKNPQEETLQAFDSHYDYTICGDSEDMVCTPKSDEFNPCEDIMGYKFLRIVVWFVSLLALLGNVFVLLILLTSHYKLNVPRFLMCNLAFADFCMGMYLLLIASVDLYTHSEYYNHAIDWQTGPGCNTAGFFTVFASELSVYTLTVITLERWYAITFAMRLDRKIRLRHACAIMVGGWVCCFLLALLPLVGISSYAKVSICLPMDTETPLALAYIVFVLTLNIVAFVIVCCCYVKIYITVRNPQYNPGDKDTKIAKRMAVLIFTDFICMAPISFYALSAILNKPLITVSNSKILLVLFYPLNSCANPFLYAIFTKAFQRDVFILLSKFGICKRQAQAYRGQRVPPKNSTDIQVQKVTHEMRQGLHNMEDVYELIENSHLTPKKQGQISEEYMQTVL
Sequence of Luciferin 4-monooxygenase (Photinus pyralis) (P08659 whole entry, looked up): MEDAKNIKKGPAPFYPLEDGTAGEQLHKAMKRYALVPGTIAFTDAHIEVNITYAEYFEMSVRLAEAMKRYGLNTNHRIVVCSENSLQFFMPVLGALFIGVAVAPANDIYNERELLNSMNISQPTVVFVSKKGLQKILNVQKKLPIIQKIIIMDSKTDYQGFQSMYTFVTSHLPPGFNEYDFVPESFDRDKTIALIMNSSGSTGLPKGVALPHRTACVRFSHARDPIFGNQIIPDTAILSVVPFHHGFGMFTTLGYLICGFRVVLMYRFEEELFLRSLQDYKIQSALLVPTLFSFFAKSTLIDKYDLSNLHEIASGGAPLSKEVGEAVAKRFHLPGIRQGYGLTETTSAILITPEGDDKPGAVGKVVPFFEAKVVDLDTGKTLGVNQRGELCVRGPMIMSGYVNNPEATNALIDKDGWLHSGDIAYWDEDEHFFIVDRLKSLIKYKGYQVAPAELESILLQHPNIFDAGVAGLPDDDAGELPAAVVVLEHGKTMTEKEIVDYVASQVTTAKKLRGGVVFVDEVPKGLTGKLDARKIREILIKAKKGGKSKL

| Compound | Potency [1] | Potency [2] | Potency [3] | Potency [4] | Potency [5] | Potency [6] | Potency [7] | Potency [8] | Potency [9] | Potency [10] | Potency [11] | Potency [12] | Potency [13] | Potency [14] |
| --- | --- | --- | --- | --- | --- | --- | --- | --- | --- | --- | --- | --- | --- | --- |
| C1CS1 | inactive | inactive | inactive | inactive | inactive | inactive | inactive | inactive | inactive | 19.8 µM (active) | inactive | inactive |  |  |
| CN(C1CCCCC1)C1CCCCC1 | inactive | inactive | inactive | inactive | inactive | inactive | inactive |  | inactive |  |  | inactive | inactive |  |
| c1ccc2sc(SNC3CCCCC3)nc2c1 | inactive | inactive | inactive | inactive | inactive | inactive | inactive |  | inactive |  |  | inactive | 11.1 µM (active) and 22.4 µM (active) |  |
| CC(C)c1ccc(OP(=O)(Oc2ccc(C(C)C)cc2)Oc2ccc(C(C)C)cc2)cc1 | 19.6 µM (active) and 19.5 µM (active) | inactive | 54.9 µM (active) |  | inactive | inactive | inactive | 30.9 µM (active) and 27.3 µM (active) and 48.5 µM (active) |  |  |  | 13.8 µM (active) and 15.4 µM (active) and 13.7 µM (active) | inactive | inactive |
| CCCN(CCC)C(=O)Cc1c(-c2ccc(Cl)cc2)nc2ccc(Cl)cn12 | inactive | inactive | inactive |  | inactive | inactive | inactive |  |  |  |  | inactive |  | inactive |
| SCc1ccccc1 | inactive | inactive | inactive | inactive | inactive | inactive | inactive | inactive |  |  |  | inactive |  |  |
| COC1=CC(=O)O[C@@H](/C=C/c2ccc3c(c2)OCO3)C1 | inactive | inactive | 8.27 µM (active) | inactive | inactive | inactive |  |  | inactive | 18.5 µM (active) | inactive | inactive | 60.6 µM (active) |  |
| CCCCC#N | inactive | inactive |  | inactive | inactive | inactive | inactive | inactive | inactive |  |  | inactive | inactive | inactive |
| CCC1(CC)C(=O)NC(=O)NC1=O | inactive | inactive |  | inactive | inactive | inactive | inactive | inactive | inactive |  |  |  | inactive | inactive |
| CN1CC[C@]23c4c5ccc(O)c4O[C@H]2[C@@H](O)C=C[C@H]3[C@H]1C5 | inactive | inactive |  | inactive | inactive | inactive | inactive |  | inactive |  | inactive | inactive | inactive | inactive |
| CCOC(=O)c1cn2nc(OP(=S)(OCC)OCC)cc2nc1C | inactive | inactive | inactive |  | inactive | inactive |  |  |  | 43.3 µM (active) | inactive |  | inactive |  |
| Clc1ccc(Cl)c(Cl)c1 | inactive | inactive | inactive | inactive | inactive | inactive | inactive | inactive | inactive | inactive | inactive | 2.98 µM (active) and inactive |  |  |
| CCOP(=S)(OCC)SCSc1cc(Cl)ccc1Cl | inactive | inactive | inactive | inactive | inactive | inactive | inactive |  | inactive |  |  | inactive | inactive |  |
| Nc1ccc2c(c1)Cc1ccccc1-2 | inactive | inactive |  | inactive | inactive | inactive | inactive | 48.3 µM (active) | inactive | inactive |  |  | 39.7 µM (active) | 10.8 µM (active) |
| CC(Oc1cc(Cl)c(Cl)cc1Cl)C(=O)O (stereo not drawn) | inactive | inactive |  | inactive | inactive | inactive | inactive | inactive | inactive |  |  | inactive | inactive |  |
| N#CC(C#N)=C(C#N)C#N | inactive | inactive |  | inactive | inactive | inactive | inactive |  |  | 1.8 µM (active) | inactive | inactive | inactive | inactive |
| CCOC(=O)C1OC1(C)c1ccccc1 (stereo not drawn) | inactive | inactive |  | inactive | inactive | inactive | inactive | inactive | inactive |  |  | inactive | inactive |  |
| O=C(O)c1ccc(=O)[nH]c1 | inactive | inactive |  | inactive | inactive | inactive | inactive | inactive | inactive | inactive | inactive | inactive | inactive |  |
| C[C@H]1[C@@H]2Cc3ccc(O)cc3[C@@]1(C)CCN2C | inactive | inactive |  | inactive | inactive | inactive |  |  | inactive | inactive | inactive | inactive | inactive | inactive |
| CCOc1cccc(C2(N3CCN(c4ccccc4)CC3)CCC(C)CC2)c1 (stereo not drawn) | inactive | inactive |  | inactive | inactive | inactive | inactive | inactive | inactive |  |  | inactive | inactive |  |
| NCCc1cc(O)c(O)cc1O | inactive | inactive |  | inactive | inactive | inactive | inactive | inactive | inactive |  |  |  | inactive |  |
| CN1CC[C@]23c4c5ccc(O)c4O[C@H]2[C@@H](O)CC[C@H]3[C@H]1C5 | inactive | inactive |  | inactive | inactive | inactive | inactive |  |  |  |  |  | inactive |  |
| N#CC1(N=NC2(C#N)CCCCC2)CCCCC1 | inactive | inactive |  | inactive | inactive | inactive | inactive |  |  | inactive | inactive |  | inactive | inactive |
| CCCCCBr | inactive | inactive |  | inactive | inactive | inactive | inactive | inactive | inactive |  |  | inactive |  | inactive |
